Measurements published in the supplement of paper PMC6555819.

Each sequence was assayed on VDR:RXRa (NR concentration 270 nM, RXRa partner concentration 90 nM) (assay: PBM binding z-score (relative to random genomic background probes); higher = stronger binding; sequences stand for … in GC…GCGATTGACAGCGTAGAATGAAGG).
Method: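 Protein-binding microarray (Agilent 4x180K custom design, double-stranded 60-nt probes: 5' GC cap, 34-nt variable region, 24-nt constant primer region; full probe sequence given). Purified or IVT nuclear receptor:RXRα heterodimers (3:1 NR:RXRα, mostly 270:90 nM) or homodimers were incubated for 1 h in PBS with 2% milk and no ligand, then detected with Alexa488 antibodies. Fluorescence from o1-orientation probes (~5 replicates averaged) was converted to z-scores against 500 random hg19 background probes. Variable regions are seed direct-repeat (DR0–DR5) sites, all their single-nucleotide variants and half-site ablations.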
Work on CATACAGGGTCAGCTTGGCCAGAGTAGGGACGGC yielded a PBM binding z-score of 2.81.
In the case of CCTTACGGGTCACCAGGTTATAGCACGACGAGCG, the PBM binding z-score is reported as 4.64.
In the case of CAAACTAGGTTAAGAGGTCAAAGTCCGCTTCCCG, the PBM binding z-score is reported as 5.21.
CGTCCAAGGTCATAGGAGGCCAGTGAAGACAGAT gave a PBM binding z-score of 4.93.
CTAGACAGGTGAAAGGTAACTCAGTCTGGTACGC was tested, and the PBM binding z-score was 0.828.
Work on ATCTATAGGTAACAAGTTCAGTGAAAGAGAGGAC yielded a PBM binding z-score of 2.43.
Work on CGTCCAAGGTCAGCAGGTCATTGAAAGCGACGTG yielded a PBM binding z-score of 4.67.
ATTATTAGTTGAGACGAGGGCAACCGATAGGTTG was tested, and the PBM binding z-score was 1.29.
Work on ACTATGAGTTGAGACGAGGGCAACCGATAGGTTG yielded a PBM binding z-score of 1.9.
CCGCGTAGGTTATGGGGCATTCAGGCAACGGTGA was tested, and the PBM binding z-score was -0.207.
AGTCAAAATTCATCTAGGTAACGTAAGATATGCT was tested, and the PBM binding z-score was -0.0109.
For CCTACAGGGCCATTCAGAGGTCATTGATCATATG, the PBM binding z-score was 4.57.
Sequence CCTGCTAGGTCATGGTCAGCTAATCTACAGTATG has a PBM binding z-score of 1.7.
TCTCGGAAGACACGAAGGTCAGAGCTTTCCAGAG gave a PBM binding z-score of 1.08.
With ACGAGCAGGCCAAGTTTGGGTCACTCAAACAAAG the PBM binding z-score was 0.614.
TCATATAGGTTAACAGGTGAAAGTCCGTAAGTTA showed a PBM binding z-score of 2.04.
For ATATGTAGGTTACATTCGGGTCATTCAGGCTATG, the PBM binding z-score was 4.24.
Work on AGAATGAGGTTACCAAAGATCAGGTAAACGCTTG yielded a PBM binding z-score of 1.44.
With CCTATTAGTTGACCATAAGGGAAACCGAAGCTCG the PBM binding z-score was 0.226.
With CAAACTAGGACAAGAGGTCAAAGTCCGCTTCCCG the PBM binding z-score was 5.
Work on CCTCAAAGTTCAACTAAGGTAACGTAAAGCACGC yielded a PBM binding z-score of 4.88.
Sequence AATACAGGGTCACTAGACCAGAGTAGGTACGAAT has a PBM binding z-score of 3.98.
ATCTCTAGCTAAGACTCAGTTCAGTGAAGAACGC gave a PBM binding z-score of 0.552.
CATACAGGGTCAGCTAGGACAGAGTAGGGACGGC was tested, and the PBM binding z-score was 4.03.
Sequence CCTGGGAGGACAACAGGAGGTCAGAGCTGCCAGA has a PBM binding z-score of 1.99.
CCGACTGGGGCAAGGTTTCCATAACGCACAGCCA gave a PBM binding z-score of -0.502.
With CGTCCAAGGTCAAGGTCAGTGACAGAGACTCGAA the PBM binding z-score was 4.83.
TATACAGGGTCCAAGGCCAGAGTACGAATGTCGA gave a PBM binding z-score of 0.821.
Sequence TCATATAGGTAAAGGTAAAAGTCGAACGATATGA has a PBM binding z-score of 0.657.
AGAACGAGGGCAATCAGTTGATAGCACGGGTGGC gave a PBM binding z-score of 2.58.
GCTAGTTGGTCAGTAAAAGGTCACACTCCGGTCG gave a PBM binding z-score of 3.76.
For GATACAGGGTCAGCTAGAGGCCAGAGGATGGAAA, the PBM binding z-score was 3.12.
TAGCCCAGGTCATTGGGCCAGTATAGTACGCATC was tested, and the PBM binding z-score was 3.03.
ATCGGAAGGTCGACGAGGTGAGTATACACCGTTT gave a PBM binding z-score of 3.87.
Work on GCTGGTAGGTCAACTGATGGTCAGCTAAAGCTCG yielded a PBM binding z-score of 2.01.
CCTAGGAGGCCAGGGTCACTCAAGCATTTCGCTT gave a PBM binding z-score of 2.44.
For TCTATTAGCTGAAGGGCAACCGACGAGTCCGTTT, the PBM binding z-score was 0.475.
Sequence CAAACTTGGTCAAAGGTCAAAGTCGAGCCAACCA has a PBM binding z-score of 5.59.
CCTAGTTAGTCAAGGTCACACACGCTATAGGTAC was tested, and the PBM binding z-score was 4.26.
For TGAATGAGGTTAAAGATCAGGGACCGTGGCGTCG, the PBM binding z-score was 1.77.
